Source: PubChem BioAssay (National Center for Advancing Translational Sciences (NCATS))
A selection: hits, their analogues and other compounds. The true share with any hit is near 19%.
IL-1B inflam inh – inflammasome signaling inhibition, IL-1 beta readout | THP-1 LPS/ATP IL-1B secretion, AlphaLISA, 16 h; active compounds read low | actives 4.7% (n = 360,000) | activity change, % at 57.5 µM | AID 743279; in the data active means activity change below about -50%; inconclusive means mostly about -30% to -49%; further: on the % scale 0 is the no-effect control and ±100 the full control effect
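THP-1 cells pretreated 1 hr with compounds (up to 57.5 uM final), then stimulated with LPS (250 ng/mL final) plus ATP (1.25 mM final); secreted IL-1B measured by AlphaLISA after 16 hr, decreased signal indicating inhibition.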
TDP1 block – TDP1 (human) enzyme inhibition | AID 485290 | Potency, µM (top dose mostly 130 µM), inactives show at the highest dose activity change, negative = inhibition, hits mostly inhibitors | Q9NUW8 | recombinant TDP1, AlphaScreen DNA substrate cleavage | actives 0.28% (n = 350,000); further: potency means the concentration at half of the fitted maximal effect; on the % scale 0 is the no-effect control and ±100 the full control effect; nearly all actives have a fitted effect of over 40% in size
Target sequence (Q9NUW8 whole entry, looked up): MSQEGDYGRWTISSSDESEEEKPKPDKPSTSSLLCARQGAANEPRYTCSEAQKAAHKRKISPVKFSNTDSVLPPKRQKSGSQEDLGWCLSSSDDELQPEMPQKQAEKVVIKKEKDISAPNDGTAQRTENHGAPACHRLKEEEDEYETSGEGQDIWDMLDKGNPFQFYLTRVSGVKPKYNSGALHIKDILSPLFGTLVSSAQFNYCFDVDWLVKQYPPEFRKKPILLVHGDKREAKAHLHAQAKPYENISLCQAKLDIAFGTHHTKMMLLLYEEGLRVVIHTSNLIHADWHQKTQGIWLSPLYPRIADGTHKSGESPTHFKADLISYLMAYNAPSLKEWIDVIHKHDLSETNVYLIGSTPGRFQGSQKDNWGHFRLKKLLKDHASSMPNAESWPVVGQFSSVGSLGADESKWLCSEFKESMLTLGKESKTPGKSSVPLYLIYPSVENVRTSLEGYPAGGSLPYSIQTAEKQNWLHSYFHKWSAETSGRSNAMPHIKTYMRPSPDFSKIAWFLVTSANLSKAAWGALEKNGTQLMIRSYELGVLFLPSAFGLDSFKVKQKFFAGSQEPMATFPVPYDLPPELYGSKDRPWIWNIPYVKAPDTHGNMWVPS
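Steps: enzyme plus compound, 15 min RT; add biotin/phosphotyrosine-FITC oligonucleotide (15 nM final), react 5 min; add donor/acceptor beads (10 ug/ml final), 10 min; read AlphaScreen. Tdp1 at 1 nM final.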
TGFb SMAD3 inh – TGF-b pathway inhibition | HepG2 CAGA-GFP TGF-b/SMAD3 reporter, GFP fluorescence, 18 h; TGF-beta stimulated, 500 pg/mL final | Potency, µM (highest dose often 46.1 µM), inactives show at the top dose activity, negative = inhibition, most hits filed as inhibitors | actives 1.2% (n = 410,000) | AID 588855; further: potency means the concentration at half of the fitted maximal effect; on the % scale 0 is the no-effect control and ±100 the full control effect; nearly all actives have a fitted effect of over 65% in size
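HEPG2 CAGA-GFP cells (1000/well, DMEM with 1% FBS) were pre-incubated 2 h at 37 degrees C, given compound by pin tool, then stimulated with TGF-beta at 500 pg/mL final for 18 h before per-cell GFP fluorescence imaging.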
HepG2 tox – counter-screen for TGF-b inhibitors: cytotoxicity in HepG2 cells; HepG2 CAGA-GFP viability, ATP luminescence, 18 h; Potency, µM (top dose mostly 46.1 µM), inactives show at the top dose activity change, negative = cytotoxicity, hits mostly cytotoxic; actives 0.76% (n = 410,000); AID 588856; further: potency means the concentration at half of the fitted maximal effect
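HepG2 CAGA-GFP cells (1000/well, DMEM with 1% FBS) received compound, then TGF-beta at 500 pg/mL final, and were incubated 18 hours at 37 degrees C. Viability was read by CellTiter-Glo luminescence. Media-only wells were set as complete cell-killing and DMSO as no toxicity.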
DT40 TDP1 no CPT – qHTS for Inhibitors of human tyrosyl-DNA phosphodiesterase 1 (TDP1): qHTS in cells in absence of CPT; AID 686978, 2013; actives 15% (n = 420,000); DT40 Tdp1-/- hTDP1 cells, no CPT, ATP luminescence, 48 h; Potency, µM (highest dose often 46.2 µM), inactives show at the top dose activity change, negative = growth inhibition, hits mostly inhibitors; further: potency means the concentration at half of the fitted maximal effect; on the % scale 0 is the no-effect control and ±100 the full control effect; nearly all actives have a fitted effect of over 55% in size
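DT40 Tdp1-/-;hTDP1 cells, no CPT (DMSO vehicle only), 400 cells/well; compounds pin-transferred; ≥48 hr, 37 °C; CellTiter-Glo 30 min RT dark, luminescence read.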
TDP1 cell CPT – growth inhibition of DT40 Tdp1-/-;hTDP1 cells with camptothecin (screen for TDP1 inhibitors). AID 686979. Potency, µM (titrated, usually from 46.2 µM), for inactives: at the highest dose activity change, negative = growth inhibition, hits mostly inhibitors. actives 12% (n = 420,000). chicken DT40 Tdp1-/-;hTDP1 cells + 20 nM CPT, ATP luminescence, 48 h; further: potency means the concentration at half of the fitted maximal effect; on the % scale 0 is the no-effect control and ±100 the full control effect; nearly all actives have a fitted effect of over 55% in size
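Chicken DT40 Tdp1-/- cells stably complemented with human TDP1 were seeded at 400 cells/well in medium containing 20 nM camptothecin, exposed to pin-transferred compounds, and grown at 37 °C for at least 48 hr. Viability was read as ATP luminescence.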
Active calls of the source: *; u = inconclusive; x = no result given; ! = a repeat was not active; [ ] = another dose, or the depositor's remark. Unless noted, the call rests on the fitted dose curve; in most records, active means well fitted curve in the direction sought with a large enough effect; inconclusive means small, poorly fitted or top-dose-only effect, or another doubt; inactive means no such curve, though single readings can be large; an effect the other way counts as inactive or inconclusive.

SMILES	IL-1B inflam inh	TDP1 block	TGFb SMAD3 inh	HepG2 tox	DT40 TDP1 no CPT	TDP1 cell CPT
CC1=C(c2ccc(C(C)C)cc2)S(=O)(=O)NC1=NCc1ccccc1Br	x	3%	-2%	-35%	13µM*	u
CCC(=O)N1CCCC(C(=O)c2ccc(-c3ccccc3)cc2)C1 (centres undefined)	-68*	1%	-18%	-1%	u	u
CCCCn1nnnc1SCC(=O)NC1CCCCC1	39	-1%	13%	4%	-3%	7%
COc1ccc(-n2ncc(C(=O)Nc3ccc(C)cc3Cl)c2C2CCN(C(=O)OC(C)(C)C)CC2)cc1	x	4%	0%	-5%	16µM*	16µM*
O=C(c1ccccc1)N(c1ccccc1)c1ccccc1O	20	x	-24%	-16%	16µM*	15µM*
COc1cc(/C=C/C(=O)OCC(=O)N(C)Cc2ccccc2)cc(OC)c1OC	18	1%	-1%	-27%	u	u
O=C(COC(=O)Cc1c[nH]c2ccccc12)NC1CCCCC1	11	2%	-6%	5%	-11%	10%
Cc1ccn2c(NC3CCCCC3)c(-c3cccc(SC4CCCCC4)c3)nc2c1	-75*!	0%	u	-37%	8.2µM*	16µM*
CS(=O)(=O)N1CCC(C(=O)N2CCN(c3cccc(Cl)c3)CC2)CC1	10	0%	-3%	-5%	-29%	1%
Cc1cccc(NC(=O)c2cc3c(=O)n4ccccc4nc3n(CC(C)C)c2=N)c1	4	5%	-1%	-2%	-7%	13%
CCCCNC(=O)c1onc(CSc2ccc(F)c(F)c2)c1C(=O)O	3	5%	-8%	0%	-10%	21µM*
O=C(CN1CCN(S(=O)(=O)N2CCCCC2)CC1)Nc1ccc(Br)cc1	-5	0%	3%	-33%	16µM*	u
COC(=O)CN1CCC(=O)c2ccccc2S1(=O)=O	x	4%	-2%	-1%	x	x
CC1CN(c2nc(-c3ccc(Br)cc3)nnc2-c2ccccc2)CC(C)N1 (centres undefined)	-105*	4%	-3%	-2%	10µM*	13µM*
CCCNC(=O)N1CCCN(S(=O)(=O)c2ccc3c(ccn3CC)c2)CC1	x	4%	1%	0%	x	x
Cc1cc(C)c(C)c(S(=O)(=O)Nc2ccccc2C(=O)NCCCn2ccnc2)c1C	-12	9%	11%	-91%	5.8µM*	4.6µM*
O=c1cc(N2CCN(c3ccc(F)cc3)CC2)[nH]c(=O)n1-c1cccc(Br)c1	x	-4%	0%	-6%	18µM*	10µM*
Cc1ccc2c(c1)c1nnc(SCC(=O)N3CCN(c4ccc(F)cc4)CC3)nc1n2CC(=O)O	17	-3%	5%	7%	-19%	0%
COc1ccccc1NC(=O)Cc1c(C(=O)O)[nH]c2ccc(Cl)cc12	x	1%	u	-67%	-4%	32%
Cc1ccc(CNS(=O)(=O)c2ccc3c(c2)CCN3C(=O)C2CCC2)cc1	12	-3%	-8%	-35%	u	u
O=C(NC(=S)Nc1ccc(N2CCN(C(=O)c3ccccc3)CC2)cc1)c1cccs1	-60*	5%	u	-9%	26µM*	u
CCN(CC(=O)Nc1ccc(NC(C)=O)cc1)C(=O)c1ccc(C(=O)c2ccccc2)cc1	-3	1%	u	-1%	0%	4%
CC[C@H]1NC(=O)c2cc(S(N)(=O)=O)c(Cl)cc2N1	x	-11%[56.1 µM]	x	x	x	x
COc1ccc(OC)c(S(=O)(=O)Nc2ccc3c(c2)C(=O)OC3)c1	14	5%	-1%	-60%	8.2µM*	12µM*
CCc1ccc(-n2c(N3CCN(c4ccc(F)cc4)CC3)nc3ccccc3c2=O)cc1	x	2%	u	-19%	12µM*	23µM*
SMILES	IL-1B inflam inh	TDP1 block	TGFb SMAD3 inh	HepG2 tox	DT40 TDP1 no CPT	TDP1 cell CPT
Cc1cccc(-n2nnnc2SCC(=O)Nc2cccc(S(N)(=O)=O)c2)c1	70	6%	u	-32%	u	-15%
COc1ccc(CN2CCN(S(=O)(=O)c3ccc(NC(C)=O)cc3)CC2)cc1	-17	x	-14%	-17%	u	u
CCOc1ccc2nc(NC(=O)c3nc(SCc4ccccc4C)ncc3Cl)sc2c1	x	7%	7%	0%	2.9µM*	13µM*
COc1ccccc1/C=C\C(=O)OC[C@@H]1CCCN2CCCC[C@H]12	x	8%	x	x	2%[9.04 µM]	13%[9.04 µM]
Cc1nc2sccn2c1CN1Cc2ccccc2OC(c2ccccc2F)C1 (centres undefined)	x	x	x	x	18µM*	6%[9.04 µM]
CCOCCCn1c(=S)[nH]c2cc(C(=O)N3CCN(C4CCCCC4)CC3)ccc2c1=O	6	4%	0%	-2%	u	23µM*
O=C1c2ccccc2C(=O)c2c1cccc2N1CCCC1	-29	2%	u	-59%	8.2µM*	u
Cc1ccccc1-n1ncc2c(SCC(=O)NC3CCCC3)ncnc21	-71*	2%	u	-2%	7.3µM*	21µM*
Cc1ccccc1CNC(=O)CN(c1cccc(C)c1C)S(C)(=O)=O	x	5%	-14%	-1%	u	-27%
CCCc1nc2ccccc2n2c(-c3ccccc3)c3c(=O)n(C)c(=O)n(C)c3c12	x	9%	-16%	8%	u	13µM*
COc1ccccc1C(=O)NCCC(=O)Nc1ccc(S(=O)(=O)N2C(C)CCCC2C)cc1 (centres undefined)	4	1%	-19%	4%	u	u
CC(C)C(=O)N1CCC2(CC1)Oc1ccc(F)cc1C(=O)C21CC(c2ccc(Cl)cc2)=NO1 (centres undefined)	-67*	6%	12%	-3%	u	u
Cn1c(=O)c2c(-c3ccc(Br)cc3)n(CCc3ccccc3)cc2n(C)c1=O	x	7%	10µM*	-54%	u	15µM*
